# Measured values: PubChem BioAssay (EPA / NIEHS)
# The source made the active and inactive calls. How the source made its calls: active means hit-call score of the fitted dose curve at least 0.9, where 1 is the maximum; inconclusive means response in the unintended direction; inactive means score below 0.9.
# Target: Peroxisome proliferator-activated receptor gamma (Homo sapiens) (UniProt P37231)
# Assay: OT_PPARg_PPARgSRC1_1440: Odyssey Thera (OT) 24-hour Protein-Complementation Assay for Peroxisome Proliferator-activated Receptor Gamma/ SRC-1 Co-activator (AID 2283388);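 further: nuclear to cytoplasmic ratio of reconstituted Venus YFP fluorescence in fixed imaged cells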
# Protocol: OT_PPARg_PPARgSRC1_1440 is a cell-based assay that uses HEK293T, a human kidney cell line, with measurements taken at 24 hours after chemical dosing in a 384-well plate.OT_PPARg_PPARgSRC1_1440 is one of one assay component(s) measured or calculated from the OT_PPARg_PPARgSRC1_1440 assay. It is designed to make measurements of protein fragment complementation, a form of binding reporter, as detected with fluorescence intensity signals by Protein-fragment Complementation technology.Data from the assay component OT_PPARg_PPARgSRC1_1440 was analyzed into 1 assay endpoint. This assay endpoint, OT_PPARg_PPARgSRC1_1440, was analyzed in the positive analysis fitting direction relative to DMSO as the negative control and baseline of activity. Using a type of binding reporter, measures of receptor for gain-of-signal activity can be used to understand the binding at the pathway-level as they relate to the gene PPARG. Furthermore, this assay endpoint can be referred to as a primary readout, because the performed assay has only produced 1 assay endpoint. To generalize the intended target to other relatable targets, this assay endpoint is annotated to the nuclear receptor intended target family, where the subfamily is non-steroidal.
# The OT PPARg/SRC-1 assay assessed receptor-chemical interactions using a rapidly maturing, intensely fluorescent mutant of YFP known as Venus, rationally dissected into two separate fragments. The fragments were obtained as follows: first, fragments coding for YFP1 and YFP2 (corresponding to amino acid residues 1-158 and 159-239 of the full length YFP, respectively) were generated by oligonucleotide synthesis (Blue Heron Biotechnology), and then PCR mutagenesis was used to generate the mutant fragments IFP1 and IFP2. Fusion constructs were transfected into HEK293T cells with a (Gly4Ser)2 linker between the PPARg/SRC-1 and YFP fragment genes to facilitate complementation when interacting proteins bring fragments into close proximity. The construct is transiently transfected in HEK293T cells 48 hours prior to treatment with test compounds. Cells are seeded into optical quality 384-well poly-D-lysine coated plates in MEM alpha medium (Invitrogen) supplemented with 10 percent FBS (Gemini Bio-Products) 1 percent penicillin and 1 percent streptomycin, and grown in 37C incubator equilibrated to 5 percent CO2. Cells are allowed to adhere for 24 hours prior to treatment with compounds of interest or controls for 24 hours. Cells are fixed in 4 percent formaldehyde and stained with Draq5 (BioStatus) to identify cells and subcellular compartment boundaries prior to signal detection. 8 Images per well were acquired on an Evotec Opera at 2 wavelengths (488 and 635nm), and the ratio of fluorescence in the nucleus relative to fluorescence in the cytoplasm (N/C Ratio) in the 488nm channel was calculated for a minimum of 350 cells per image.
# Peroxisome proliferator-activated receptor gamma (Homo sapiens), sequence (P37231 whole entry, looked up): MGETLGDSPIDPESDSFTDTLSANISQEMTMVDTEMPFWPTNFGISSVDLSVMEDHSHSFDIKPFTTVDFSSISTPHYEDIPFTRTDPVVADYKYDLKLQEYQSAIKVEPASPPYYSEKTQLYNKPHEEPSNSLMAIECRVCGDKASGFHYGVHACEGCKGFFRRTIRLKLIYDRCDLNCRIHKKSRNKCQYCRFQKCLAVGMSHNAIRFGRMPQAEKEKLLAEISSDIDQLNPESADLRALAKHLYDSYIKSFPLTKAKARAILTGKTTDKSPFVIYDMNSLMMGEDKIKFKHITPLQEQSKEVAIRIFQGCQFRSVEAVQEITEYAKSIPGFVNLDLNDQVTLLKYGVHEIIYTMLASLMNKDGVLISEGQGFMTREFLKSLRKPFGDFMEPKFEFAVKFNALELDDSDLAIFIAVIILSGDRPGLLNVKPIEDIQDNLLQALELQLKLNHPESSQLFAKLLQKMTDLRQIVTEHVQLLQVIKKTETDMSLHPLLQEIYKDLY
row,SMILES,outcome
1,CCOC(=O)C(Cl)Cc1cc(-n2nc(C)n(C(F)F)c2=O)c(F)cc1Cl (stereo not given),inactive
2,CC(C)(C)c1ccc(CSc2cnn(C(C)(C)C)c(=O)c2Cl)cc1,inactive
3,Oc1ccccc1-c1ccccc1,inactive
4,CCON=C(CC)C1=C(O)CC(c2c(C)cc(C)cc2C)CC1=O (stereo not given),inactive
5,O=C(O)COc1nc(Cl)c(Cl)cc1Cl,inactive
6,Cc1ccc(-c2c(Cl)nc(C#N)n2S(=O)(=O)N(C)C)cc1,inactive
7,COc1nc(NC(C)C)nc(NC(C)C)n1,inactive
8,COc1ccc(C(c2ccc(OC)cc2)C(Cl)(Cl)Cl)cc1,inactive
9,Fc1ccc(Oc2ccnc3cc(Cl)cc(Cl)c23)cc1,inactive
10,COC(=O)N(OC)c1ccccc1COc1ccn(-c2ccc(Cl)cc2)n1,inactive
11,CNC(=O)ON=CC(C)(C)SC,inactive
12,CC1COC(Cn2cncn2)(c2ccc(Oc3ccc(Cl)cc3)cc2Cl)O1 (stereo not given),inactive
13,COc1cnc(OC)n2nc(NS(=O)(=O)c3c(OCC(F)F)cccc3C(F)(F)F)nc12,inactive
14,CCc1nn(C)c(C(=O)NCc2ccc(C(C)(C)C)cc2)c1Cl,inactive
15,COC(=O)C=C(C)OP(=O)(OC)OC,inactive
16,N#Cc1cc(Br)c(O)c(Br)c1,inactive
17,CCCN(CCC)c1c([N+](=O)[O-])cc(S(N)(=O)=O)cc1[N+](=O)[O-],inactive
18,CCCC1COC(Cn2cncn2)(c2ccc(Cl)cc2Cl)O1 (stereo not given),inactive
19,N#CC(CCc1ccc(Cl)cc1)(Cn1cncn1)c1ccccc1 (stereo not given),inactive
20,CCCCNC(=O)n1c(NC(=O)OC)nc2ccccc21,inactive

row,SMILES,outcome
1,CO/C=C(/C(=O)OC)c1ccccc1Oc1cc(Oc2ccccc2C#N)ncn1,inactive
2,CON(C)C(=O)Nc1ccc(Cl)c(Cl)c1,inactive
3,Cc1cc(Cl)ccc1OCC(=O)O,inactive
4,COC(=O)c1ccccc1C(=O)OC,inactive
5,CN(C)C(=S)SSC(=S)N(C)C,inactive
6,C#CCOS(=O)OC1CCCCC1Oc1ccc(C(C)(C)C)cc1 (stereo not given),inactive
7,CCCCOC(=O)c1ccccc1C(=O)OCCCC,inactive
8,CCNc1nc(Cl)nc(NC(C)C)n1,inactive
9,CS/C(C)=N/OC(=O)N(C)SN(C)C(=O)O/N=C(\C)SC,inactive
10,CC(Oc1ccc(Cl)cc1Cl)C(=O)O (stereo not given),inactive
11,C=CC1(C)OC(=O)N(c2cc(Cl)cc(Cl)c2)C1=O (stereo not given),inactive
12,CCCCC(CC)COC(=O)c1ccccc1C(=O)OCC(CC)CCCC (stereo not given),inactive
13,N#Cc1nn(-c2c(Cl)cc(C(F)(F)F)cc2Cl)c(N)c1S(=O)C(F)(F)F (stereo not given),inactive
14,CC1=C(C(=O)Nc2ccccc2)SCCO1,inactive
15,C=CCC1=C(C)C(OC(=O)C2C(C=C(C)C)C2(C)C)CC1=O (stereo not given),inactive
16,CCNc1nc(Cl)nc(NCC)n1,inactive
17,Cc1c(F)c(F)c(COC(=O)C2C(/C=C(\Cl)C(F)(F)F)C2(C)C)c(F)c1F (stereo not given),inactive
18,CCOC(=O)CC(SP(=S)(OC)OC)C(=O)OCC (stereo not given),inactive
19,COP(=S)(OC)Oc1nc(Cl)c(Cl)cc1Cl,inactive
20,COC(=O)C(C)Oc1ccc(Oc2ccc(Cl)cc2Cl)cc1 (stereo not given),inactive
